According to PubChem BioAssay (Tox21):
Results filed as inconclusive are left out. Calls of active or inactive are those of the source. Calls follow the shape of the dose curve; as a rule, active = well fitted curve in the direction sought with a large enough effect in the repeat runs; inconclusive = weak or mixed curves; inactive = no such curve, though single readings can be large; an effect the other way counts as inactive or inconclusive.

Key:
[1] = qHTS RealTime-Glo MT Cell Viability Assay in HepG2 cells - 40 hour (AID 1224870); also: nearly all actives have a fitted effect of over 50% in size
In short: (§1)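 HepG2 cells (600/well) mixed with RealTime-Glo MT reagent, settled 5 h at 37 C/5% CO2 before compound addition. Nonlytic NanoLuc luminescence from viable-cell prosubstrate reduction read repeatedly during 40 h treatment at 37 C.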

[2] = A CellTox Green Cytotoxicity Assay to monitor cytotoxicity in HEK293 cells - 40 hour (AID 1224871); also: nearly all actives have a fitted effect of over 45% in size
In short: (§2)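 Read-out: fluorescence of a cell-impermeant cyanine dye staining DNA of dead cells, proportional to cytotoxicity. HEK293, 600 cells/well with reagent, compound (23 nL DMSO) added after 5 h; reads at 0, 8, 16, 24, 32, 40 h.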

[3] = qHTS RealTime-Glo MT Cell Viability Assay in HEK293 cells - 16 hour (AID 1224872); also: top concentration of the series differs between compounds; nearly all actives have a fitted effect of over 50% in size
In short: (§3)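 HEK293 cells seeded with NanoLuc/prosubstrate reagent, rested 5 h at 37 C, then dosed and kept at 37 C up to 40 h. Nonlytic real-time luminescence from viable cells read at 0, 8, 16, 24, 32 and 40 h.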

[4] = qHTS RealTime-Glo MT Cell Viability Assay in HEK293 cells - 40 hour (AID 1224874); conditions: RealTime-Glo luminescence; max response: stronger effect = lower value; also: nearly all actives have a fitted effect of over 50% in size
In short: (§4)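 Luminescence readout at each listed time point; HEK293, 600 cells/well, RealTime-Glo MT reagent added with cells; compounds pinned (23 nL in DMSO) after 5 h at 37 C; continuous culture at 37 C.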

[5] = A CellTox Green Cytotoxicity Assay to monitor cytotoxicity in HEK293 cells - 24 hour (AID 1224875); also: series mostly up to about 77 µM; nearly all actives have a fitted effect of over 45% in size
In short: as §2

[6] = A CellTox Green Cytotoxicity Assay to monitor cytotoxicity in HepG2 cells - 16 hour (AID 1224876); also: nearly all actives have a fitted effect of over 45% in size
In short: (§5)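 HepG2, 600 cells/well premixed w/ CellTox Green; 5 h settle, 37 C/5% CO2; pintool cpd add (DMSO); 37 C, 40 h; fluorescence read at 0, 8, 16, 24, 32, 40 h.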

[7] = qHTS RealTime-Glo MT Cell Viability Assay in HepG2 cells - 32 hour (AID 1224877); also: nearly all actives have a fitted effect of over 55% in size
In short: (§6)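 HepG2 cells (600/well) were dispensed with RealTime-Glo reagents, incubated 5 h at 37 °C, then treated with compounds in DMSO for up to 40 h. Nonlytic NanoLuc luminescence reflecting viable cells was read at each stated time point.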

[8] = A CellTox Green Cytotoxicity Assay to monitor cytotoxicity in HepG2 cells - 24 hour (AID 1224878); also: nearly all actives have a fitted effect of over 45% in size
In short: as §5

[9] = A CellTox Green Cytotoxicity Assay to monitor cytotoxicity in HepG2 cells - 40 hour (AID 1224879); also: nearly all actives have a fitted effect of over 40% in size
In short: as §5

[10] = qHTS RealTime-Glo MT Cell Viability Assay in HEK293 cells - 0 hour (AID 1224880)
In short: as §4

[11] = A CellTox Green Cytotoxicity Assay to monitor cytotoxicity in HEK293 cells - 32 hour (AID 1224881); also: nearly all actives have a fitted effect of over 40% in size
In short: as §2

[12] = A CellTox Green Cytotoxicity Assay to monitor cytotoxicity in HepG2 cells - 0 hour (AID 1224882); also: nearly all actives have a fitted effect of over 35% in size
In short: as §5

[13] = A CellTox Green Cytotoxicity Assay to monitor cytotoxicity in HepG2 cells - 32 hour (AID 1224883); also: nearly all actives have a fitted effect of over 50% in size
In short: as §5

[14] = A CellTox Green Cytotoxicity Assay to monitor cytotoxicity in HEK293 cells - 8 hour (AID 1224884); also: nearly all actives have a fitted effect of over 35% in size
In short: as §2

[15] = qHTS RealTime-Glo MT Cell Viability Assay in HepG2 cells - 16 hour (AID 1224885); also: nearly all actives have a fitted effect of over 50% in size
In short: as §6

[16] = qHTS RealTime-Glo MT Cell Viability Assay in HEK293 cells - 24 hour (AID 1224886)
In short: as §3

[17] = A CellTox Green Cytotoxicity Assay to monitor cytotoxicity in HEK293 cells - 16 hour (AID 1224888); also: nearly all actives have a fitted effect of over 35% in size
In short: as §2

[18] = qHTS RealTime-Glo MT Cell Viability Assay in HepG2 cells - 0 hour (AID 1224889); also: nearly all actives have a fitted effect of over 50% in size
In short: as §6

[19] = qHTS RealTime-Glo MT Cell Viability Assay in HepG2 cells - 8 hour (AID 1224873); also: nearly all actives have a fitted effect of over 55% in size
In short: as §1

[20] = qHTS RealTime-Glo MT Cell Viability Assay in HEK293 cells - 8 hour (AID 1224887)
In short: as §4
% is scaled to controls: 0 for no effect and ±100 for the full control effect.

O=C(O)c1ccc(Cl)cc1Cl
inactive: outcome [1] | Potency [2] | Potency [3] | max response [4] 7.46% | outcome [5] | outcome [6] | outcome [7] | outcome [8] | Potency [9] | Potency [10] | Potency [11] | outcome [12] | Potency [13] | Potency [14] | outcome [15] | Potency [16] | outcome [17] | Potency [18]

Cc1cc(NC(=O)C2=C(O)c3ccccc3S(=O)(=O)N2C)no1
inactive: outcome [1] | Potency [2] | outcome [19] | max response [4] 4.93% | outcome [5] | outcome [6] | outcome [7] | outcome [8] | Potency [9] | Potency [10] | Potency [11] | outcome [12] | Potency [13] | Potency [14] | outcome [15] | Potency [16] | Potency [20] | outcome [17]

BrCCCCCBr
inactive: outcome [1] | Potency [2] | outcome [19] | max response [4] 19.9% | outcome [5] | outcome [6] | outcome [7] | outcome [8] | Potency [9] | Potency [10] | Potency [11] | outcome [12] | Potency [13] | Potency [14] | outcome [15] | Potency [16] | Potency [20] | outcome [17] | Potency [18]

CC(C)(C)OC(=O)c1ccc(O)cc1
inactive: outcome [1] | Potency [2] | outcome [19] | max response [4] -26.7% | outcome [5] | outcome [6] | outcome [7] | Potency [10] | Potency [11] | outcome [12] | Potency [14] | outcome [15] | Potency [16] | outcome [17] | Potency [18]

Cc1ccc2ccc(Cl)cc2n1
inactive: outcome [1] | Potency [2] | outcome [19] | max response [4] 6.03% | outcome [5] | outcome [6] | outcome [7] | outcome [8] | Potency [9] | Potency [10] | Potency [11] | outcome [12] | Potency [13] | Potency [14] | outcome [15] | Potency [16] | Potency [20] | outcome [17] | Potency [18]

CCOC(=O)c1ccc(OC(=O)CCCCCN=C(N)N)cc1
inactive: outcome [1] | Potency [2] | outcome [19] | max response [4] -15.8% | outcome [5] | outcome [6] | outcome [7] | outcome [8] | Potency [9] | Potency [11] | outcome [12] | Potency [13] | Potency [14] | outcome [15] | Potency [16] | Potency [20] | outcome [17] | Potency [18]

c1ccc2nccnc2c1
inactive: outcome [1] | Potency [2] | Potency [3] | max response [4] 5.36% | outcome [5] | outcome [6] | outcome [7] | outcome [8] | Potency [9] | Potency [11] | outcome [12] | Potency [13] | Potency [14] | outcome [15] | Potency [16] | Potency [20] | outcome [17] | Potency [18]

Cc1ccc(S(=O)(=O)O)c(C)c1
inactive: outcome [1] | Potency [2] | outcome [19] | max response [4] 3.15% | outcome [5] | outcome [6] | outcome [7] | outcome [8] | Potency [9] | Potency [10] | Potency [11] | outcome [12] | Potency [14] | outcome [15] | Potency [16] | Potency [20] | outcome [17] | Potency [18]

CC(=O)N[C@@H](CCC(=O)O)C(=O)O
inactive: outcome [1] | Potency [2] | Potency [3] | max response [4] 1.63% | outcome [5] | outcome [6] | outcome [7] | outcome [8] | Potency [9] | Potency [11] | outcome [12] | Potency [13] | Potency [14] | outcome [15] | Potency [16] | outcome [17] | Potency [18]

O=C(O)Cc1cn(-c2ccccc2)nc1-c1ccc(Cl)cc1
inactive: outcome [1] | Potency [2] | outcome [19] | max response [4] -3.35% | outcome [5] | outcome [6] | outcome [8] | Potency [9] | Potency [10] | Potency [11] | outcome [12] | Potency [13] | Potency [14] | outcome [15] | Potency [16] | Potency [20] | outcome [17] | Potency [18]

C[C@H](N)[C@H](O)c1cccc(O)c1
inactive: outcome [1] | Potency [2] | Potency [3] | max response [4] -0.629% | outcome [5] | outcome [6] | outcome [7] | outcome [8] | Potency [9] | Potency [10] | Potency [11] | outcome [12] | Potency [13] | Potency [14] | outcome [15] | Potency [16] | outcome [17] | Potency [18]

CC1(C)S[C@@H]2[C@H](N=CN3CCCCCC3)C(=O)N2[C@H]1C(=O)O
inactive: outcome [1] | Potency [2] | outcome [19] | max response [4] 6.57% | outcome [5] | outcome [6] | outcome [7] | outcome [8] | Potency [9] | Potency [10] | Potency [11] | outcome [12] | Potency [13] | Potency [14] | outcome [15] | Potency [16] | Potency [20] | outcome [17] | Potency [18]

Nc1ccc(S(=O)(=O)Nc2ccc(Cl)nn2)cc1
inactive: outcome [1] | Potency [2] | Potency [3] | max response [4] -0.389% | outcome [5] | outcome [6] | outcome [7] | outcome [8] | Potency [9] | Potency [11] | outcome [12] | Potency [13] | Potency [14] | outcome [15] | Potency [16] | Potency [20] | outcome [17] | Potency [18]

COc1ccc(Br)c(C)c1
inactive: outcome [1] | Potency [2] | outcome [19] | max response [4] 4.1% | outcome [5] | outcome [6] | outcome [7] | outcome [8] | Potency [9] | Potency [10] | Potency [11] | outcome [12] | Potency [13] | Potency [14] | outcome [15] | Potency [16] | Potency [20] | outcome [17] | Potency [18]

CCCCCCCCC(=O)Cl
inactive: outcome [1] | Potency [2] | Potency [3] | max response [4] 10.1% | outcome [5] | outcome [7] | outcome [8] | Potency [9] | Potency [11] | outcome [12] | Potency [13] | Potency [14] | outcome [15] | Potency [16] | outcome [17] | Potency [18]

OCCCCC(O)CO (configuration not stated)
inactive: outcome [1] | Potency [2] | outcome [19] | max response [4] 5.78% | outcome [5] | outcome [6] | outcome [7] | outcome [8] | Potency [9] | Potency [10] | Potency [11] | outcome [12] | Potency [13] | Potency [14] | outcome [15] | Potency [16] | Potency [20] | outcome [17] | Potency [18]
